The results in this text go back to PubChem BioAssay (NCI).

About 79,000 compounds went through this panel and 15% of them were active in at least one assay; those are over-represented in the sample as a whole. Unmarked numbers belong to inactive results. Active and inactive are the calls of the source. No stated cut-off is given here; in the data, active means growth inhibition above about 70%; inactive means the rest.

Experiment [1] can be described thus: NCI Yeast Anticancer Drug Screen. Data for the rad50 strain (AID 155).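 Further: 0% = growth of vehicle-only cultures of the same strain.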 Conditions: S. cerevisiae rad50 strain growth inhibition; at 50.0 µM; hits give high values. A digest of the protocol:
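Inhibition values express reduced yeast growth in compound-treated cultures relative to vehicle-treated controls.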

Experiment [2] in a line: NCI Yeast Anticancer Drug Screen. Data for the mec2-1 strain (AID 157). Conditions: S. cerevisiae mec2-1 strain, at 50.0 µM, hits give high values. Summed up: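 Cells of the genetically defined mec2-1 yeast strain are incubated with test compound. Inhibition of growth is calculated against vehicle-treated controls.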
Experiment [3] in a line: NCI Yeast Anticancer Drug Screen. Data for the sgs1 mgt1 strain (AID 161).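 Further: 0% = growth of cultures given vehicle only.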 Conditions: S. cerevisiae sgs1 mgt1 strain, at 50.0 µM, hits give high values. A digest of the protocol: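 Inhibition of yeast growth, normalised to vehicle-treated controls, is reported for a strain bearing genetic alterations in DNA damage repair.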
Experiment [4] in a line: NCI Yeast Anticancer Drug Screen. Data for the cln2 rad14 strain (AID 165).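 Further: 0% = growth equal to vehicle treated cultures.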 Conditions: S. cerevisiae cln2 rad14 strain, at 50.0 µM, hits give high values. Summed up:
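The screen exposed genetically defined yeast (cln2 rad14) to test compounds and scored growth inhibition relative to vehicle-treated controls.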

Experiment [5] is described as follows: NCI Yeast Anticancer Drug Screen. Data for the bub3 strain (AID 167). Conditions: S. cerevisiae bub3 mutant strain, at 50.0 µM, hits give high values. A digest of the protocol: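 Steps: expose the mutant yeast strain to compound; grow alongside vehicle-treated cultures; measure growth; express inhibition against the vehicle cultures.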
Experiment [6] is described as follows: NCI Yeast Anticancer Drug Screen. Data for the mlh1 rad18 strain (AID 175). The note with it: S. cerevisiae mlh1 rad18 strain growth inhibition; at 50.0 µM; hits give high values. Summed up:
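Compound-treated yeast growth, normalised to vehicle controls. Strain bears defined DNA repair mutations.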

As to `O=CNc1ccccc1`, the growth inhibition in experiment [1] is 18.6%; in experiment [2] it was 1.7%; in experiment [3], 0.85%; in experiment [4], 6.5%; in experiment [5] it was 7.65%; in experiment [6] it was 7.25%.
As for `CC1(C)C(=O)N(O)C(C)(C)N1N=O`, the growth inhibition in experiment [1] is 1.95%; in experiment [2], 13.4%; in experiment [3], 18.1%; in experiment [4], 28.4%; in experiment [5], 15.4%; in experiment [6], 19.6%.
In the case of `O=[N+]([O-])c1cccc(N=Nc2ccc(N(CCCl)CCCl)cc2)c1`, the growth inhibition in experiment [1] was -23.4%; in experiment [2] it was 0.6%; in experiment [3] it was -2.55%; in experiment [4] it was -27.2%; in experiment [5], 4.65%; in experiment [6], 11.6%.
Turning to `CS(=O)(=O)Oc1c(Cl)cc(S(=O)(=O)F)cc1Cl`, the growth inhibition in experiment [1] is 66.2%; in experiment [2], 75% (active); in experiment [3], 82.8% (active); in experiment [4] it was 45.6%; in experiment [5], 53.5%; in experiment [6], 40.1%.
In the case of `C[C@]12CC[C@@H](O)C[C@H]1[C@@H](O)C[C@@H]1[C@@H]2CC[C@]2(C)C(=O)CC[C@@H]12`, the growth inhibition in experiment [1] is -17.4%; in experiment [2] it was -4.35%; in experiment [3], 3.05%; in experiment [4] it was -17.1%; in experiment [5] it was 25.7%; in experiment [6] it was -11.1%.
In the case of `NC(=O)Nc1cc(NC(N)=O)cc(N(CCCl)CCCl)c1`, the growth inhibition in experiment [1] was -7%; in experiment [2], -19.7%; in experiment [3], -20.1%; in experiment [4], -7.15%; in experiment [5], -15.7%; in experiment [6], -24.1%.
In the case of `ClCCN(CCCl)c1ccc(/C=N/N=C2c3ccccc3-c3ccccc32)cc1`, the growth inhibition in experiment [1] is -21.6%; in experiment [2], -7.05%; in experiment [3], -6.2%; in experiment [4], -2.95%; in experiment [5] it was -18.9%; in experiment [6], -4.5%.
As to `N#CCO`, the growth inhibition in experiment [1] is -3.7%; in experiment [2] it was 11.3%; in experiment [3], -9.1%; in experiment [4], -5.4%; in experiment [5], -3.4%; in experiment [6] it was -5.65%.
As for `C=CCC1(O)CCC2C3CCC4=CC(=O)CCC4=C3C=CC21CC` (stereo not drawn), the growth inhibition in experiment [1] was 26.9%; in experiment [2], -7.35%; in experiment [3], 20.4%; in experiment [4], 19.9%; in experiment [5], 21.5%; in experiment [6], 21.6%.
Turning to `COc1ccc2[nH]cc(/C=C\[N+](=O)[O-])c2c1`, the growth inhibition in experiment [1] was 6%; in experiment [2] it was -10.1%; in experiment [3] it was 32.4%; in experiment [4], 2.2%; in experiment [5], 7.65%; in experiment [6] it was 13.8%.
With `O=S(=O)(F)c1ccccc1S(=O)(=O)Cl`, the growth inhibition in experiment [1] is 11.7%; in experiment [2] it was -2.55%; in experiment [3] it was 15.6%; in experiment [4], 16.4%; in experiment [5], 12.4%; in experiment [6], 21.6%.
On to `Cc1cc(F)ccc1[As](=O)(O)O`, for which the growth inhibition in experiment [1] was -0.55%; in experiment [2] it was -1.95%; in experiment [3] it was -3.25%; in experiment [4] it was -17.9%; in experiment [5], 5%; in experiment [6], 3.25%.
As to `CC(Br)CN(CC(C)Br)c1ccc(-c2ccccc2)cc1` (stereo not drawn), the growth inhibition is 38.5% in experiment [1]; 30% in experiment [2]; 12.6% in experiment [3]; 35.7% in experiment [4]; 15.6% in experiment [5]; 21.7% in experiment [6].
Turning to `Cc1cc(-n2c(/C=C/c3ccc(Cl)cc3)nc3cc(Cl)ccc3c2=O)on1`, the growth inhibition was -27.2% in experiment [1]; -34.3% in experiment [2]; -12.8% in experiment [3]; -0.1% in experiment [4]; -9.75% in experiment [5]; -10.8% in experiment [6].
For `[CH3][Sn]1([CH3])[O]C(=O)C(=O)[O]1`, the growth inhibition in experiment [1] is 12.2%; in experiment [2] it was 19.4%; in experiment [3] it was 2.4%; in experiment [4], -26.8%; in experiment [5], -9.6%; in experiment [6] it was 7.8%.
Consider `ClCc1ccc(Cl)c(Cl)c1`, for which the growth inhibition in experiment [1] is 16.1%; in experiment [2], 3.8%; in experiment [3], -3.05%; in experiment [4], 10.4%; in experiment [5], 1.5%; in experiment [6], -20.4%.
Regarding `NC1CC2NC3CCCCC3NC2CC1N` (stereo not drawn), the growth inhibition in experiment [1] was 14.8%; in experiment [2] it was 6.25%; in experiment [3], -0.6%; in experiment [4], 19.5%; in experiment [5], -22.4%; in experiment [6], 6.55%.
Take `Cc1ccc(S(=O)(=O)OC2CN3CCC2CC3)cc1` (stereo not drawn): the growth inhibition in experiment [1] was 62.4%; in experiment [2] it was -2.95%; in experiment [3], 42.7%; in experiment [4], 26.8%; in experiment [5], 38.4%; in experiment [6] it was 51.5%.
As for `c1ccc2c(c1)c1ccccc1c1n[se]nc21`, the growth inhibition was -4.7% in experiment [1]; -1.5% in experiment [2]; 2.75% in experiment [3]; -6.25% in experiment [4]; 7.55% in experiment [5]; 11.9% in experiment [6].
For the compound `Cc1ccc(C(O)(c2ccc(C)cc2)c2ccccn2)cc1`, the growth inhibition is -6.65% in experiment [1]; 16.9% in experiment [2]; -7% in experiment [3]; -13.8% in experiment [4]; 9.45% in experiment [5]; -35% in experiment [6].
`CCOC(=S)S.[Ag]`: the growth inhibition in experiment [1] was 1.6%; in experiment [2], -17.4%; in experiment [3], -2.05%; in experiment [4] it was -31.6%; in experiment [5], -15.2%; in experiment [6], 14.4%.
`CCCCOP(=O)(O)SP(=O)(O)OCCCC`: the growth inhibition is -13.8% in experiment [1]; 17.1% in experiment [2]; 10.6% in experiment [3]; 20.9% in experiment [4]; 2.3% in experiment [5]; -3% in experiment [6].
For `CC1=CC2OC3CC4OC(=O)/C=C/C=C/C(C(C)O)OCC/C(C)=C/C(=O)OCC2(CC1)C4(C)C31CO1` (stereo not drawn), the growth inhibition in experiment [1] is 92% (active); in experiment [2] it was 94.1% (active); in experiment [3], 93.3% (active); in experiment [4] it was 92.2% (active); in experiment [5] it was 92.6% (active); in experiment [6], 90.7% (active).
With `CC(=O)OC1OC(CS[As](C)C)C(OC(C)=O)C(OC(C)=O)C1OC(C)=O` (stereo not drawn), the growth inhibition is 58.6% in experiment [1]; -3.05% in experiment [2]; 54.8% in experiment [3]; 28.7% in experiment [4]; 17.6% in experiment [5]; 52.5% in experiment [6].
`COC(=O)C(O)(c1ccccc1)C1CCCC1` (stereo not drawn): the growth inhibition in experiment [1] is 20.8%; in experiment [2] it was -10.1%; in experiment [3] it was -10.6%; in experiment [4] it was 11.9%; in experiment [5], 10.1%; in experiment [6], -9.5%.
Regarding `CC(=O)Nc1cc([As](=O)(O)O)ccc1O`, the growth inhibition was 31.6% in experiment [1]; 14.3% in experiment [2]; 31.8% in experiment [3]; -28.2% in experiment [4]; 9.85% in experiment [5]; 33.8% in experiment [6].
Take `CC(C)(C)C(=O)CP(=O)(O)O` (tested in a mixture with another compound): the growth inhibition in experiment [1] was 24.1%; in experiment [2], -4.45%; in experiment [3] it was 1.5%; in experiment [4], 14.7%; in experiment [5], 10.2%; in experiment [6], 15.3%.
Regarding `C=C(C(=C)P(=S)(C(C)C)C(C)C)P(=S)(C(C)C)C(C)C`, the growth inhibition is -8.65% in experiment [1]; -10.6% in experiment [2]; 4.75% in experiment [3]; 24.1% in experiment [4]; -7% in experiment [5]; -3.45% in experiment [6].
As for `COc1ccc(CCl)cc1CCl`, the growth inhibition is -24.2% in experiment [1]; -62.8% in experiment [2]; -7.25% in experiment [3]; 5.85% in experiment [4]; -26.4% in experiment [5]; -43.7% in experiment [6].
As for `S=P12OCCC(CO1)O2` (stereo not drawn), the growth inhibition in experiment [1] is 8.2%; in experiment [2], -9.35%; in experiment [3], 3.85%; in experiment [4], -23.8%; in experiment [5] it was -8.15%; in experiment [6], -3.15%.
On to `COc1ccc(N2CC=C(c3ccccc3)OP2(=O)N(CCCl)CCCl)cc1` (stereo not drawn), for which the growth inhibition in experiment [1] was -49.8%; in experiment [2] it was -4.5%; in experiment [3] it was -3.45%; in experiment [4] it was 9.75%; in experiment [5] it was 6.4%; in experiment [6] it was -3.2%.
As for `OCCN=Cc1c[nH]c2ccccc12`, the growth inhibition is -49.9% in experiment [1]; -42.9% in experiment [2]; -28.1% in experiment [3]; 3.85% in experiment [4]; -42.5% in experiment [5]; -13.9% in experiment [6].
As for `Oc1ccccc1C=NCCN=Cc1ccccc1O`, the growth inhibition in experiment [1] is -15.2%; in experiment [2] it was -11.6%; in experiment [3] it was -1.1%; in experiment [4], -41.2%; in experiment [5] it was -9.2%; in experiment [6], 31.8%.
With `O=C(NC(CCS(=O)(=O)NCc1ccc(S(=O)(=O)F)cc1)C(=O)OCc1ccccc1)OCc1ccccc1` (stereo not drawn), the growth inhibition is 26.8% in experiment [1]; 5.7% in experiment [2]; 16.6% in experiment [3]; 15.4% in experiment [4]; 0.2% in experiment [5]; 29.9% in experiment [6].
On to `CCCCCCCC(=O)O.[Ni]`, for which the growth inhibition is -15.1% in experiment [1]; -0.6% in experiment [2]; -2.3% in experiment [3]; 8.45% in experiment [4]; -18.4% in experiment [5]; -18.5% in experiment [6].
On to `CC(Cl)CN(CC(C)Cl)c1ccc2c(c1)Cc1ccccc1-2` (stereo not drawn), for which the growth inhibition is -20.8% in experiment [1]; -10.1% in experiment [2]; 2.65% in experiment [3]; -46.9% in experiment [4]; 23.1% in experiment [5]; 9% in experiment [6].
In the case of `COc1cc2c(cc1OC)-c1c3c(cc4c1[C@H](C2)N(C)CC4)OCO3`, the growth inhibition is -5% in experiment [1]; -7.7% in experiment [2]; -19.8% in experiment [3]; 6.75% in experiment [4]; -14.2% in experiment [5]; -25.5% in experiment [6].
Turning to `CC(C)(C)SCC(NC(=O)OCc1ccccc1)C(=O)O` (stereo not drawn), the growth inhibition in experiment [1] was 10.8%; in experiment [2] it was 1.7%; in experiment [3], 14.3%; in experiment [4] it was 18.9%; in experiment [5] it was 4.25%; in experiment [6], 7%.
